The list is not random: actives were taken first. Their share in the collection is about 7.5%.
NPC1 prom act: qHTS Assay for NPC1 Promoter Activators | Huh7 NPC1 promoter luciferase reporter, 24 h | 320,000 compounds, 2.4% hits | Potency, µM (top dose mostly 9.22 µM), inactives show at the highest dose activation, actives largely listed as activators; further: % of control where 0% means no effect; nearly all actives have a fitted effect of over 60% in size
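Luminescence from an NPC1 promoter-driven luciferase reporter in stably transfected Huh7 cells was measured after 24 h compound treatment at 37 °C, followed by 10 min ambient incubation with luciferase detection reagent.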
FLuc modulator: qHTS profiling assay for firefly luciferase inhibitor/activator using purifed enzyme and Km concentrations of substrates (counterscreen for miR-21 project); purified FLuc, Km substrates, luminescence inhibition; 360,000 compounds, 6.9% hits; AID 588342, 2011; Potency, µM (doses to about 57.5 µM), inactives show at the top dose activity change, negative = inhibition, hits mostly inhibitors;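 further: plate controls were vehicle for no effect and reference inhibitor for full effect; nearly all actives have a fitted effect of over 55% in size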
Target sequence (P08659 whole entry, looked up): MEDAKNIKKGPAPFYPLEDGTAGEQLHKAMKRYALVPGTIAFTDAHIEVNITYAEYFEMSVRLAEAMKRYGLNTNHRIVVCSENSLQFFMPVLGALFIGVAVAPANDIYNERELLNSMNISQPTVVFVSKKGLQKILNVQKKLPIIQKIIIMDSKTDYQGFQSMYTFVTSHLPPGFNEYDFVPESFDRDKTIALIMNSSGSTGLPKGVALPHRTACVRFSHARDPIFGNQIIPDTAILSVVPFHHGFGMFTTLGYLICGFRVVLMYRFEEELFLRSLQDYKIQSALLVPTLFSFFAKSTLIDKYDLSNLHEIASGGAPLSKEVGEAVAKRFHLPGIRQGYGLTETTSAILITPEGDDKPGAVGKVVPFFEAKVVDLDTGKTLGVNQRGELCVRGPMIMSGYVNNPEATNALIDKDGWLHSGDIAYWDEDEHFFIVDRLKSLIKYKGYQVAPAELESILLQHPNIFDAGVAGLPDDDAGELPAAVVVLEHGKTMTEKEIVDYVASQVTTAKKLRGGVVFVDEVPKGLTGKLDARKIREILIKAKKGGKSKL
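Purified P. pyralis luciferase (10nM final) with 10uM D-luciferin and 10uM ATP (Km levels) in 50mM Tris acetate pH 7.5, 10mM Mg acetate, 0.01% Tween-20, 0.05% BSA; qHTS 6-point titration, ~60 µM downward; luminescence read.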
Luc counter: Counterscreen for Luciferase (Kinase-Glo TM) Inhibition; Kinase-Glo luciferase, ATP luminescence, 8 min; Potency, µM (top dose mostly 38.3 µM), for the others: at the highest dose activity change, negative = inhibition, hits mostly inhibitors; 200,000 compounds, 0.28% hits; Luciferin 4-monooxygenase (Photuris pensylvanica), Q27757; further: on the % scale 0 is the no-effect control and ±100 the full control effect; nearly all actives have a fitted effect of over 60% in size
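Kinase-Glo luciferase light output from ATP and luciferin was measured with 10 uM ATP, within the enzyme's linear range. Buffer: 50 mM imidazole pH 7.2, 50 mM KCl, 7 mM MgCl2, 0.01% Tween 20, 0.05% BSA; luminescence read after 8 min at ambient temperature.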
ELG1 genotox: qHTS screen for small molecules that induce genotoxicity in human embryonic kidney (HEK293T) cells expressing luciferase-tagged ELG1. HEK293T ELG1-luciferase reporter, luminescence, 16 h. Potency, µM (series often up to 46 µM), without a hit: top-dose activity change, positive = activation, most hits filed as activators. 330,000 compounds, 1.3% hits; further: % of control where 0% means no effect; nearly all actives have a fitted effect of over 60% in size
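Reporter readout depends on ELG1 protein level, which increases with genetic stress. After 16 hr compound exposure at 37 °C, luciferase activity was quantified using ONE-Glo.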
Rab9 prom act: qHTS Assay for Rab9 Promoter Activators | 320,000 compounds, 2.8% hits | Potency, µM (series often up to 9.22 µM), inactives show at the top dose activation, negative = inhibition, hits mostly activators | Huh7 Rab9 promoter-luciferase reporter, luminescence, 24 h; further: % of control where 0% means no effect; nearly all actives have a fitted effect of over 60% in size
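Stable Rab9-luc Huh7, 1500 cells/well, 2 h settle; cmpd in DMSO, 24 h, 37 °C/5% CO2; luciferase reagent 10 min RT; luminescence.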
SMN2 splice up: qHTS Assay for Enhancers of SMN2 Splice Variant Expression; HEK293 SMN2-luciferase splicing reporter, luminescence, 30-36 h; AID 1458, 2008; Potency, µM (top dose mostly 46.1 µM), for inactives: at the highest dose activity change, positive = activation, usual class: activators; 210,000 compounds, 2.8% hits; further: % of control where 0% means no effect; nearly all actives have a fitted effect of over 55% in size
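HEK293 cells carry an SMN2 minigene-luciferase reporter in which exon 7 inclusion puts luciferase in frame. Cells were seeded at 2000 cells/well, attached for 10-12 hours, then exposed to compounds for 30-36 hours at 37C before ONE-Glo luminescence.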
* = called active by the depositor; ? = inconclusive; . = no result given; ! = not confirmed by another sample; [ ] = another dose, or the depositor's remark. The call rests on the fitted dose curve; in most records, active means well fitted curve in the direction sought with a large enough effect; inconclusive means small, poorly fitted or top-dose-only effect, or another doubt; inactive means no such curve, though single readings can be large; an effect the other way counts as inactive or inconclusive. Potency means the concentration at half of the fitted maximal effect.

SMILES	NPC1 prom act	FLuc modulator	Luc counter	ELG1 genotox	Rab9 prom act	SMN2 splice up
Cn1c(=O)c2c(nc(N/N=C\c3ccccc3C(=O)O)n2C)n(C)c1=O	.	.	-1%[7.66 µM]	.	.	-13%[9.22 µM]
CCc1cccc(NC(=O)CCS(=O)(=O)c2ccc(Br)cc2)c1	-1%	1%	.	0%	-1%	.
CC(Oc1ccc2cc(-c3ccccc3)c(=O)oc2c1)C(=O)NCC1CCC(C(=O)O)CC1 (centres undefined)	1%	21µM*	.	5%	-4%	.
O=C(NC(=S)Nc1ccccn1)c1cccc([N+](=O)[O-])c1	1.3µM*	24µM*	.	?	1.6µM*	.
COc1ccc(NC(=O)c2sc3nc4c(cc3c2N)CCCCCC4)cc1OC	.	-2%	.	.	.	1%
COc1ccc(NC(=S)/N=C(\N)Nc2nc(C)c3ccccc3n2)cc1	2%	9.5µM*	.	-10%	-6%	.
O=C(/C=C/c1ccc2c(c1)OCCCO2)c1ccccc1O	3.2µM*	0.27µM*	?	16µM*	1.8µM*	?
Cc1ccc(OCC(=O)NC(=S)Nc2ccccn2)c(Br)c1	1.6µM*	0.19µM*	.	0.13µM*	2.8µM*	.
CCOC(=O)c1c(C)[nH]c(C(=O)CSc2ccccc2)c1C	0.56µM*	0.54µM*	.	0.65µM*	0.4µM*	.
Cc1cc(C)n(-c2ccc(C(=O)Nc3nc4ccccc4s3)cc2)n1	2.5µM*	2.7µM*	-5%	?	?	17%
CC(/C=C1\SC(=S)N(CCCC(=O)Nc2ccc(C(=O)O)c(O)c2)C1=O)=C\c1ccccc1	18%	11µM*	0%	?	?	35µM*
COc1ccccc1/C=C/C(=O)Nc1ccc2c(c1)CCC2	3.2µM*	4.3µM*	-1%	?	1.8µM*	13µM*
O=C(C1=C(O)C(=O)N(CCCn2ccnc2)C1c1cccc(Br)c1)c1ccco1 (centres undefined)	-2%	-2%	.	1%	5%	.
c1ccc(-c2cc(-c3nnc4n3N=C(c3ccc5ccccc5c3)CS4)[nH]n2)cc1	2%	?	-1%	?	0%	11µM*
O=C(NCCN1CCCC1)C(c1ccccc1)c1ccccc1	4%	1%	.	-4%	-55%	.
O=C(Nc1nccs1)c1ccc(COc2c(F)c(F)cc(F)c2F)cc1	?	-17%	.	?	?	.
COc1ccccc1CC(=O)Nc1ccc2nc(C)sc2c1	17%	17µM*	.	?	21%	.
NS(=O)(=O)c1ccc(N/N=C/C=C/c2ccccc2[N+](=O)[O-])cc1	?	17µM*	.	?	?	.
C/C(=N\NC(=O)c1cc(O)ccc1O)c1cccc(NC(=O)c2ccc(Cl)cc2)c1	?	1.1µM*	.	3%	14%	.
O=C(N/C(=N\O)c1ccccc1)Nc1ccc(Cl)cc1	1%	17µM*	-2%	?	-5%	.
O=C(CCC(=O)N1CCN(c2ccc(F)cc2)CC1)N1CCN(c2ccc(F)cc2)CC1	-4%	4%	.	-8%	-2%	.
O=C(CSCc1ccco1)c1cccs1	4µM*	9.5µM*	-7%	12µM*	1.3µM*	7%
O=C1NN(c2ccc(F)cc2)C(=O)/C1=C/c1cccs1	-1%	24µM*	-8%	-1%	-3%	.
COc1cc(/C=N/NC(=O)c2cccnc2)ccc1OC(=O)c1ccco1	-5%	-20%	-6%	0%	1%	3%
CC(C(=O)Nc1ccccc1)n1nnc2sc3c(c2c1=O)CCCC3 (centres undefined)	.	-14%	.	.	.	-7%

Screening data (PubChem)
